# Results from publication PMC7862700, “An all-to-all approach to the identification of sequence-specific readers for epigenetic DNA modifications on cytosine”.
# How the values were obtained:
# Assay in all cases: DAPPL (digital affinity profiling via proximity ligation, sequencing); 10 mM Tris-HCl pH 7.5, 50 mM NaCl, 1 mM DTT, 4% glycerol, room temperature, 30 min; GST-TFs on glutathione beads, 16-mer random dsDNA library, 0.1% formaldehyde crosslink after washing; high values mean tight binding
# [1] = biological target: T1, FEV (Homo sapiens, UniProt Q99581 1-238); conditions: protein: recombinant; tags: N-terminal GST; dsDNA, one strand shown
# T1 sequence: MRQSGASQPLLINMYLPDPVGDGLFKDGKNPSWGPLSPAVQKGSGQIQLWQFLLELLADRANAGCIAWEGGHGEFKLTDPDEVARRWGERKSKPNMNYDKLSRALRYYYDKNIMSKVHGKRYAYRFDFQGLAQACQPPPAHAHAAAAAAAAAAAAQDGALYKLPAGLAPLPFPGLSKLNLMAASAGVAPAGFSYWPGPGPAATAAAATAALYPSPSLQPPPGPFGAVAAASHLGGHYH
# How it was run: (§1)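 Sequencing on an Illumina NextSeq500 followed washing, crosslinking with 0.1% formaldehyde, proximity ligation (BsaI/T4 ligase, 1 h, 37 °C) and PCR amplification of pools that had been incubated for 30 min at room temperature with 200 nmole of a random double-stranded 16-mer DNA library in Tris/NaCl/DTT/glycerol buffer. Each pool held DNA-barcoded human transcription factors, expressed in yeast as GST fusions and captured on glutathione beads, plus a tag-only sample. Binding signal is a hexamer's read frequency for a factor divided by its frequency in the tag-only sample.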
# [2] = biological target: ETV5 (Homo sapiens, UniProt P41161 1-510); conditions: protein: recombinant; tags: N-terminal GST; dsDNA, one strand shown
# How it was run: as §1
# [3] = biological target: HSF1 (Homo sapiens, UniProt Q00613 1-529); conditions: protein: recombinant; tags: N-terminal GST; chain copies: 3; dsDNA, one strand shown
# How it was run: as §1
# [4] = biological target: T2, SPIC (Homo sapiens, UniProt Q8N5J4 1-248); conditions: protein: recombinant; tags: N-terminal GST; dsDNA, one strand shown
# T2 sequence: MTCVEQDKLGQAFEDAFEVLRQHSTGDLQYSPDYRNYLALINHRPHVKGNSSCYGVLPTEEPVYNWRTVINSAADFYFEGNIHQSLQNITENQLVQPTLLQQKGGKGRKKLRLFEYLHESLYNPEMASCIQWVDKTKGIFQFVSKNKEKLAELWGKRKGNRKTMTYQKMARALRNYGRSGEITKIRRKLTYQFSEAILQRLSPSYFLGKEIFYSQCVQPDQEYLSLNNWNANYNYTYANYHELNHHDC
# How it was run: as §1
# [5] = biological target: ELF4 (Homo sapiens, UniProt Q99607 1-663); conditions: protein: recombinant; tags: N-terminal GST; dsDNA, one strand shown
# How it was run: as §1
# [6] = biological target: T3, ELK4 (Homo sapiens, UniProt P28324-2 1-405); conditions: protein: recombinant; tags: N-terminal GST; dsDNA, one strand shown
# T3 sequence: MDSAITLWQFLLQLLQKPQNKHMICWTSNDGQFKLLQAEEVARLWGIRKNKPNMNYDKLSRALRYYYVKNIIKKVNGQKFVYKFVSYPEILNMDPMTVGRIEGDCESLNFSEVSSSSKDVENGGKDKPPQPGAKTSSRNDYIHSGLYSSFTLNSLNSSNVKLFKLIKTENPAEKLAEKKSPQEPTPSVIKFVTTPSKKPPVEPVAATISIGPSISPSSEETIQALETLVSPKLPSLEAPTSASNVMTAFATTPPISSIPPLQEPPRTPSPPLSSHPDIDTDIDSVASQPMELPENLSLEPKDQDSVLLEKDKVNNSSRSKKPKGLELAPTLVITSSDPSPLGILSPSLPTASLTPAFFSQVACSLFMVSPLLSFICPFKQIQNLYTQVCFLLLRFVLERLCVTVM
# How it was run: as §1
# [7] = biological target: T4, ETV2 (Homo sapiens, UniProt O00321 1-342); conditions: protein: recombinant; tags: N-terminal GST; dsDNA, one strand shown
# T4 sequence: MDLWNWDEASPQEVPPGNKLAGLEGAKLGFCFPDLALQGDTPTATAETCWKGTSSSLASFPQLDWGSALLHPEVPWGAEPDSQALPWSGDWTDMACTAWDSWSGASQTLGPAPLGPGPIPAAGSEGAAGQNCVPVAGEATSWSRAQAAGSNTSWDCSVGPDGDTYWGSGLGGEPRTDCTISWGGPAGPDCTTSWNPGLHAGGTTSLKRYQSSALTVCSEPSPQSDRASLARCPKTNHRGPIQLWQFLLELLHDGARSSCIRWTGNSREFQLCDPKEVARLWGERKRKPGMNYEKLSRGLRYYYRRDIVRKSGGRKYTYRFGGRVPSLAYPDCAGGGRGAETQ
# How it was run: as §1
# [8] = biological target: T5, ELF3 (Homo sapiens, UniProt P78545 1-371); conditions: protein: recombinant; tags: N-terminal GST; dsDNA, one strand shown
# T5 sequence: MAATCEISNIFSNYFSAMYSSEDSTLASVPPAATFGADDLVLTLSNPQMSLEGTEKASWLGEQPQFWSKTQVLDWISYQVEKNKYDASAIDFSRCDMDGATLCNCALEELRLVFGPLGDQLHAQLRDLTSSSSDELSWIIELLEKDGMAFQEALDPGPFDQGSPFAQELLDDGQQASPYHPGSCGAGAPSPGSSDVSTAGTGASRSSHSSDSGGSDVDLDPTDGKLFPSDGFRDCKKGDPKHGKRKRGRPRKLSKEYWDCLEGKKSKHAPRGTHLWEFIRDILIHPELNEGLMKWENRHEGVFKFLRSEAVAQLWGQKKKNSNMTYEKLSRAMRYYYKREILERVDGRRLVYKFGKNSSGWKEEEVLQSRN
# How it was run: as §1
# [9] = biological target: CRX (Homo sapiens, UniProt O43186 1-299); conditions: protein: recombinant; tags: N-terminal GST; dsDNA, one strand shown
# How it was run: as §1
# [10] = biological target: T6, ERF (Homo sapiens, UniProt P50548 1-548); conditions: protein: recombinant; tags: N-terminal GST; dsDNA, one strand shown
# T6 sequence: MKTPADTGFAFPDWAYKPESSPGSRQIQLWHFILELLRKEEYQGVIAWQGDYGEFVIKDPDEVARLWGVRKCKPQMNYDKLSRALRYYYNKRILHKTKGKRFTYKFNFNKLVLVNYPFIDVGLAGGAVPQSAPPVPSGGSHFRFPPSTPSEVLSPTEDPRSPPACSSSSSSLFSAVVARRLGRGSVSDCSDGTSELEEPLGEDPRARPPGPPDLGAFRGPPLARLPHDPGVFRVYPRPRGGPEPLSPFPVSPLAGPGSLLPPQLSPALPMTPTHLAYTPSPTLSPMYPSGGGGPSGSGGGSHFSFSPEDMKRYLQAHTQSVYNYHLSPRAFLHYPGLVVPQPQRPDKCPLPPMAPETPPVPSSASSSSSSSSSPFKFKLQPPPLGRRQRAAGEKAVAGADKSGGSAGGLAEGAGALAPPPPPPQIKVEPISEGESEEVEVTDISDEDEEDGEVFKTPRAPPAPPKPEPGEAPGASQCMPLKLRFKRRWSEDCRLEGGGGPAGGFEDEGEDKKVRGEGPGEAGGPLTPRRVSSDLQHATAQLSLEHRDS
# How it was run: as §1
# [11] = biological target: T7, ETV3L (Homo sapiens, UniProt Q6ZN32 1-361); conditions: protein: recombinant; tags: N-terminal GST; dsDNA, one strand shown
# T7 sequence: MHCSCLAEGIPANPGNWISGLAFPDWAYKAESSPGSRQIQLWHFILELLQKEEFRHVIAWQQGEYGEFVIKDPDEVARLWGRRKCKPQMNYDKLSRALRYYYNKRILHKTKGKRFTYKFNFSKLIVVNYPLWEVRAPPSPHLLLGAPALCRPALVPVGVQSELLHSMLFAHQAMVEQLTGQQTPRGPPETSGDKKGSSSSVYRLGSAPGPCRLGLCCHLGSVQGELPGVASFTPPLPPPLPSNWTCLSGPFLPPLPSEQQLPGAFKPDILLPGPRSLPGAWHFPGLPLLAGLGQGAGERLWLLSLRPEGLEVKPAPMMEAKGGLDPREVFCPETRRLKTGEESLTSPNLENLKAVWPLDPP
# How it was run: as §1
# [12] = biological target: T8, ETS2 (Homo sapiens, UniProt P15036 1-469); conditions: protein: recombinant; tags: N-terminal GST; dsDNA, one strand shown
# T8 sequence: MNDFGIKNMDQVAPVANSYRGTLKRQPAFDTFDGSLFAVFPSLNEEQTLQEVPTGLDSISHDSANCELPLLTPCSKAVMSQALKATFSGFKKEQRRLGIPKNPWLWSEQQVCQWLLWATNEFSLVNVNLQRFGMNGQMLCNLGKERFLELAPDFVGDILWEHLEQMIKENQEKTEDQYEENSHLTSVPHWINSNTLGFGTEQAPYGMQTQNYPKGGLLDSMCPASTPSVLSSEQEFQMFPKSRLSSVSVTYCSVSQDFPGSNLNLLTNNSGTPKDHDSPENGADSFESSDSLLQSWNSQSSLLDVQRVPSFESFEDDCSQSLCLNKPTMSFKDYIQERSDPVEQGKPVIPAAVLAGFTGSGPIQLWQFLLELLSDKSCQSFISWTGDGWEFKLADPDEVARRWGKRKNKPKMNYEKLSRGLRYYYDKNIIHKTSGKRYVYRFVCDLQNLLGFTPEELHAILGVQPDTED
# How it was run: as §1
# [13] = biological target: T9, SPDEF (Homo sapiens, UniProt O95238 1-335); conditions: protein: recombinant; tags: N-terminal GST; dsDNA, one strand shown
# T9 sequence: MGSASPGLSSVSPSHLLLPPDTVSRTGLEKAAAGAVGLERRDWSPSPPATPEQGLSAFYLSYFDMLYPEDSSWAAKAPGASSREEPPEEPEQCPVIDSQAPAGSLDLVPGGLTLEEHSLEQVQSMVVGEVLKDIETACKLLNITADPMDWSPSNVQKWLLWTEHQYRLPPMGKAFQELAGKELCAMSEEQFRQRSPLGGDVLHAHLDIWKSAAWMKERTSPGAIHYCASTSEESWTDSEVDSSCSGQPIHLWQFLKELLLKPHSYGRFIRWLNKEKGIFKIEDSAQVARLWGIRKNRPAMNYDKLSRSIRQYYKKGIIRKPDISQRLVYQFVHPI
# How it was run: as §1
# [14] = biological target: T10, ETV7 (Homo sapiens, UniProt Q9Y603 1-341); conditions: protein: recombinant; tags: N-terminal GST; dsDNA, one strand shown
# T10 sequence: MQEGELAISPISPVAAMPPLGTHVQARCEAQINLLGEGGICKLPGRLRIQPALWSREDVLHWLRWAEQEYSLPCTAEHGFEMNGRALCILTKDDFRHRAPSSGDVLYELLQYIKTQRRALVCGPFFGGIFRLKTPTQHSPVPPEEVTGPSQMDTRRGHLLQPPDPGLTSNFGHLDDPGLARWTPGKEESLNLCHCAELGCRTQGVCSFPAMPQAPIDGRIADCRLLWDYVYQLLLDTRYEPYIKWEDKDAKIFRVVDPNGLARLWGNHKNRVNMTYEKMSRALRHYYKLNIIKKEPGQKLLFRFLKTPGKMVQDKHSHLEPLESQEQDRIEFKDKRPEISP
# How it was run: as §1
# [15] = biological target: T11, ELF5 (Homo sapiens, UniProt Q9UKW6-2 1-255); conditions: protein: recombinant; tags: N-terminal GST; dsDNA, one strand shown
# T11 sequence: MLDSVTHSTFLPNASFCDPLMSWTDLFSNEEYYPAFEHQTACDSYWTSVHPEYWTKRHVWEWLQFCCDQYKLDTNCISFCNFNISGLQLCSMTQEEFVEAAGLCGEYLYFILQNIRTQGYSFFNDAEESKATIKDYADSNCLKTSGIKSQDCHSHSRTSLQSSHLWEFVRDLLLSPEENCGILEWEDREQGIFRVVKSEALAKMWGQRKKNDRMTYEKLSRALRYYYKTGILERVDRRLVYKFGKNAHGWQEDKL
# How it was run: as §1
# [16] = biological target: T12, ETV3 (Homo sapiens, UniProt P41162-2 1-143); conditions: protein: recombinant; tags: N-terminal GST; dsDNA, one strand shown
# T12 sequence: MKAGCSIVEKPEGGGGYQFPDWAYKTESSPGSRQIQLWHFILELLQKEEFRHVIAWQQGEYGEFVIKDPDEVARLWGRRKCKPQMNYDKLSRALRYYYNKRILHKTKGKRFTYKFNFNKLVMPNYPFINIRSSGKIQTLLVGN
# How it was run: as §1
# [17] = biological target: ETV6 (Homo sapiens, UniProt P41212 1-452); conditions: protein: recombinant; tags: N-terminal GST; dsDNA, one strand shown
# How it was run: as §1
# ELF4, sequence (Q99607 whole entry): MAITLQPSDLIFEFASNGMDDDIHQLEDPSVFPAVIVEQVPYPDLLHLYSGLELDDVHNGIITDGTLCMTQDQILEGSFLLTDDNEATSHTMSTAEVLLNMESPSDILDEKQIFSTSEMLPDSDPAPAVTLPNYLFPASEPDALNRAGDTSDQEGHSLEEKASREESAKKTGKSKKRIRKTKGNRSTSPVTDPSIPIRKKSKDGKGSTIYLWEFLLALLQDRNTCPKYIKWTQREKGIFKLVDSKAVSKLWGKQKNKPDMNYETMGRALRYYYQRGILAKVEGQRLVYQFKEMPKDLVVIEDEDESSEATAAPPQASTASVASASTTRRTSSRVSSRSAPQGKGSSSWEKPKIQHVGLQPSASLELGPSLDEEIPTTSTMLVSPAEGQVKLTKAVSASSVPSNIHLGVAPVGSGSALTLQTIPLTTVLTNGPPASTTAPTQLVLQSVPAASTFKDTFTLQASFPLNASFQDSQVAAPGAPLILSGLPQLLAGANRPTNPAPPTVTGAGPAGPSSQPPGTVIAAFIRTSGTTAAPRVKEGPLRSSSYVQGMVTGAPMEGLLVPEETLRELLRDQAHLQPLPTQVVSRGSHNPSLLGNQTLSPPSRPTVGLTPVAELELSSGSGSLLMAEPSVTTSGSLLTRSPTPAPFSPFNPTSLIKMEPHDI
# HSF1, sequence (Q00613 whole entry): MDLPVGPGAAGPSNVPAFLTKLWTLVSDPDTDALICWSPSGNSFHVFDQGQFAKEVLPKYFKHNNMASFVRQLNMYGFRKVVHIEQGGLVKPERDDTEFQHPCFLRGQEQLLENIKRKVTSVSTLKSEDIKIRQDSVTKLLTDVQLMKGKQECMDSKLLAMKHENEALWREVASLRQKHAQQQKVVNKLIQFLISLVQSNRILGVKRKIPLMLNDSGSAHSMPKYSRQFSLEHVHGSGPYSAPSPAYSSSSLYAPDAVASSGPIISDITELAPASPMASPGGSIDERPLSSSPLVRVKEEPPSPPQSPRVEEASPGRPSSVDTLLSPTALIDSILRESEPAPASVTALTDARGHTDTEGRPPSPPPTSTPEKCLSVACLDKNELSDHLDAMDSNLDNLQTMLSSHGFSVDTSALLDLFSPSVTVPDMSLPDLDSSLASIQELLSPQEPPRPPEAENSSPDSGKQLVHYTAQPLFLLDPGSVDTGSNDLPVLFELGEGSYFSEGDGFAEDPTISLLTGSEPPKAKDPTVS
# CRX, sequence (O43186 whole entry): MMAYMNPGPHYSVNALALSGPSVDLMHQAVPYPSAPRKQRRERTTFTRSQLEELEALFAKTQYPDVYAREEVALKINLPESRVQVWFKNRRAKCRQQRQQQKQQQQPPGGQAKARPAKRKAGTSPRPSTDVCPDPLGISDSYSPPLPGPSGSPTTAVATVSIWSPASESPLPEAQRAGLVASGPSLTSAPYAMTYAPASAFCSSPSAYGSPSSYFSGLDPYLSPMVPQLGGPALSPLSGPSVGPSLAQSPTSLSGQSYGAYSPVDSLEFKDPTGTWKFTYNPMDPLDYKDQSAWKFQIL
# ETV6, sequence (P41212 whole entry): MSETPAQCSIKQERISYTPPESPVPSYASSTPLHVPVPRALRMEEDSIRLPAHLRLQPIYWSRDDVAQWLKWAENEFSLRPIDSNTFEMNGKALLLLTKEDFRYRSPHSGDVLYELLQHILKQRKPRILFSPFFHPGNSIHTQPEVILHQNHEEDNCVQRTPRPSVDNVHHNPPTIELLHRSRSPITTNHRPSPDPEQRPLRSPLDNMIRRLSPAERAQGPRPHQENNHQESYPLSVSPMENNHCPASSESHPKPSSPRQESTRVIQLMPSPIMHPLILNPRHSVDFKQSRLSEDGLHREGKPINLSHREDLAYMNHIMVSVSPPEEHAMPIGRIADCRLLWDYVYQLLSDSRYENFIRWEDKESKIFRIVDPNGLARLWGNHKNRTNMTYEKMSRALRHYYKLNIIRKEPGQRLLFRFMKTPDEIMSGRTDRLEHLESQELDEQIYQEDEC
# ETV5, sequence (P41161 whole entry): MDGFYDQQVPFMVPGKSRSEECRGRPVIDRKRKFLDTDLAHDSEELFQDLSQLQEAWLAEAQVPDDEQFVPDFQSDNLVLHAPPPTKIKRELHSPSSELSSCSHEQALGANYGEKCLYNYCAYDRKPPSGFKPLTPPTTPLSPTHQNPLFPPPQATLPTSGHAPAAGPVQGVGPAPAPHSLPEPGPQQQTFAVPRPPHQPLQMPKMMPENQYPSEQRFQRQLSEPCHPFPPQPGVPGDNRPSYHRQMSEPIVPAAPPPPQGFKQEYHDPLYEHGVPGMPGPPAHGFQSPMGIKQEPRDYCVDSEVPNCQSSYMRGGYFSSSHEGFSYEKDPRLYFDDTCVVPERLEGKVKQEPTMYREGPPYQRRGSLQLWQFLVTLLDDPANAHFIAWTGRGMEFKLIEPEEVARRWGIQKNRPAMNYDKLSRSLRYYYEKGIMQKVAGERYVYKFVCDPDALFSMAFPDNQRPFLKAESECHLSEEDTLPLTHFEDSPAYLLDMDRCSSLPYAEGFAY
sequence,measurement,setting,value
TGATAT,binding signal,[1],"1.07 fold enrichment (6-mer frequency, TF over GST control)"
same,binding signal,[2],"1.1 fold enrichment (6-mer frequency, TF over GST control)"
same,binding signal,[3],"1.01 fold enrichment (6-mer frequency, TF over GST control)"
same,binding signal,[4],"1.05 fold enrichment (6-mer frequency, TF over GST control)"
same,binding signal,[5],"1.12 fold enrichment (6-mer frequency, TF over GST control)"
same,binding signal,[6],"1.14 fold enrichment (6-mer frequency, TF over GST control)"
same,binding signal,[7],"1.21 fold enrichment (6-mer frequency, TF over GST control)"
same,binding signal,[8],"1.04 fold enrichment (6-mer frequency, TF over GST control)"
same,binding signal,[9],"1.08 fold enrichment (6-mer frequency, TF over GST control)"
same,binding signal,[10],"1.02 fold enrichment (6-mer frequency, TF over GST control)"
same,binding signal,[11],"1.09 fold enrichment (6-mer frequency, TF over GST control)"
same,binding signal,[12],"1.12 fold enrichment (6-mer frequency, TF over GST control)"
same,binding signal,[13],"1.18 fold enrichment (6-mer frequency, TF over GST control)"
same,binding signal,[14],"1.03 fold enrichment (6-mer frequency, TF over GST control)"
same,binding signal,[15],"1.09 fold enrichment (6-mer frequency, TF over GST control)"
same,binding signal,[16],"1.15 fold enrichment (6-mer frequency, TF over GST control)"
same,binding signal,[17],"1.06 fold enrichment (6-mer frequency, TF over GST control)"
